In PubChem BioAssay AID2517 (National Center for Advancing Translational Sciences (NCATS), 2010):
“And” between values parts separate entries of the source, which are not always exact repeats. Identical values can stand only once. About 1,200 (0.34%) of roughly 350,000 compounds were called active. Entries that show only a call come without a potency. Inconclusive results (about 3%) are left out. The call rests on the fitted dose curve; in most records, active means well fitted inhibition curve with a large enough effect; inconclusive means small, poorly fitted or top-dose-only effect; inactive means no such curve, though single readings can be large or run the other way. Only a selection was taken, and actives are over-represented in it overall.

Target: DNA repair nuclease/redox regulator APEX1 (Homo sapiens) (UniProt P27695)
Assay: qHTS Assay for Inhibitors of the Human Apurinic/apyrimidinic Endonuclease 1 (APE1); further: nearly all actives have a fitted effect of over 55% in size
Conditions: recombinant APE1, TAMRA/BHQ-2 abasic DNA cleavage fluorescence; activity change, negative = inhibition: at 65.8 µM (top of the series)
From the text: The apurinic/apyrimidinic endonuclease APE1 is the primary mammalian enzyme responsible for the removal of abasic (or AP) sites in DNA and functions centrally in the base excision DNA repair (BER) pathway. […] Thus, targeting APE1 could improve the efficacy of current treatment paradigms by promoting selective sensitization or protection of diseased and normal cells, respectively.
Inhibition of APE1 activity was screened by utilizing double-stranded short substrate containing tetrahydrofuran (THF) abasic site labeled with rhodamine-type fluorophore (TAMRA) at the 5'-end and with non-fluorescent Black Hole Quencher-2 (BHQ-2) at the opposing 3'-end. An increase in the fluorescence intensity due to incision of the abasic site by APE1 was used to measure the enzyme activity.
NIH Chemical Genomics Center [NCGC]
NIH Molecular Libraries Probe Centers Network [MLPCN]
Assay Provider: David M. Wilson, III, National Institute on Aging, NIH
Three uL of enzyme solution (0.75 nM APE1 final concentration) was dispensed to 1536-well Greiner black solid bottom plates. […] The plates were incubated for 15 min at room temperature, and then 1 uL of substrate solution (50 nM final concentration of TAMRA/BHQ-2) was added to start the reaction. The plates were immediately transferred into ViewLux High-throughput CCD imager (Perkin-Elmer) in order to measure the reaction progress in kinetic mode (three reads every 60 seconds) using 525 nm excitation and 598 nm emission fluorescence protocol. The fluorescence intensity difference between the third and the first time points was used to compute reaction progress. Results were normalized to buffer only columns and NSC13755 positive controls and negative control DMSO treated wells.
Potency means the concentration at half of the fitted maximal effect.

Sequence of DNA repair nuclease/redox regulator APEX1 (Homo sapiens) (P27695 whole entry, looked up): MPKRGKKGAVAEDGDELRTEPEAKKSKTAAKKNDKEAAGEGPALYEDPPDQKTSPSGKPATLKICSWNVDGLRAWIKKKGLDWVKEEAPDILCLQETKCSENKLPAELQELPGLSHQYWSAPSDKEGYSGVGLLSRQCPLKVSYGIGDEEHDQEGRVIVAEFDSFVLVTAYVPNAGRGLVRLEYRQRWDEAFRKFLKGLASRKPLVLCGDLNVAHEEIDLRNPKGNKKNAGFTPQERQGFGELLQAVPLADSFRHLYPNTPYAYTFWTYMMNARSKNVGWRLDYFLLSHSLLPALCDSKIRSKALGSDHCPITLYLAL

Compound | Potency | activity change, negative = inhibition
CCOC(=O)C1=NO[C@@]2(C=C(Br)C(=O)[C@H]3O[C@H]32)C1 | 7.94 µM (active) | –
Cc1ccc(C(=O)NNC(=O)c2cc3cc4ccccc4nc3s2)cc1 | 22.4 µM (active) | –
CC(C)C[C@@H](CC(=O)N[C@@H](CCC(=O)O)CC(=O)O)NC(=O)[C@@H]1CCCC[C@H]1NC(=O)C[C@@H](NC(=O)C[C@H](Cc1c[nH]c2ccccc12)NC(=O)[C@@H]1CCCC[C@H]1N)C(C)C | inactive | –
O=C(NCc1ccccn1)c1ccc2nc(-c3ccco3)c(-c3ccco3)nc2c1 | 10 µM (active) | –
C=CC(C1=CC(=O)C=CC1=O)c1ccc(O)cc1 (centres undefined) | inactive | –
COc1cccc([C@@H]2Oc3ccc(Br)cc3C(=O)[C@H]2OC(=O)NCCc2ccc(OC)c(OC)c2)c1 | inactive | –
Cc1ccc(NC(=O)O[C@@H]2C(=O)c3cc(Br)ccc3O[C@H]2c2ccc3c(c2)OCO3)cc1Br | inactive | –
Cc1ccc(CNc2ccc(N3CCN(C(=O)OC(C)(C)C)CC3)cc2)cc1 | inactive | –
COC(=O)[C@@H]1C[C@@]2(O)[C@H](O)[C@H](O)[C@H](O)C[C@H]2N1CC1CCCCC1 | inactive | –
COc1ccccc1N1CCN(CC(=O)NC(=O)NCc2ccco2)CC1 | inactive | –
CCCCS(=O)(=O)N1C2=NC(C(=O)OC)=C(C(=O)OC)[C@@H]3N(Cc4ccccc4)c4ccccc4[C@]23C[C@H]1C(=O)OC | – | -4.13% [at 12.4 µM] (inactive)
COC(=O)C1(C)C=CCN1C(=O)c1ccccc1 (centres undefined) | inactive | –
COc1ccc(CC(N)C(=O)NC2C(O)[C@H](n3cnc4c(N(C)C)ncnc43)O[C@@H]2CO)cc1 (some centres undefined) | inactive | –
O=C1CSc2ccc(C(=O)NCc3ccccn3)cc2N1 | inactive | –
CC/C=C\C/C=C\C/C=C\C/C=C\C/C=C\C/C=C\CCC(=O)NC(C)C(=O)O (centres undefined) | inactive | –
COC(=O)c1ccc(C(NC(=O)OCc2ccccc2)/C(C)=C/[C@@H](C)C(=O)NCc2cc(C)on2)cc1 (some centres undefined) | inactive | –
N#Cc1ccc(CN2CCCC3(CCN(C(=O)c4ccco4)CC3)C2)cc1 | inactive | –
C=C1CCN(C(CC(C)C)C(=O)N2CCOCC2)S(=O)(=O)c2ccccc21 (centres undefined) | inactive | –
N#Cc1c(-c2cccs2)nc(SCC(=O)c2ccc(Br)cc2)[nH]c1=O | 39.8 µM (active) | –
Cc1ccc(C(=O)NNC(=O)c2ccc3c(c2)OCCO3)cc1 | inactive | –
CCOC(=O)C(Cc1ccccc1)NC(=O)CCC(=O)c1ccc(OC)cc1 (centres undefined) | inactive | –
CCNc1ccc(C(=O)OCC(=O)N2c3ccccc3NC(=O)C2(C)C)cc1[N+](=O)[O-] | inactive | –

Compound | Potency | activity change, negative = inhibition
OC(CCl)CCl | inactive | –
O=C1c2cccc3cccc(c23)C(=O)N1CCCCCc1n[nH]c(=S)o1 | inactive | –
C=C[C@](C)(O)CCC1C(=C)CCC2[C@@](C)(CO)CCC[C@@]12C (some centres undefined) | inactive | –
Cc1ccc(N=C2NC(=O)/C(=C/C=C/c3ccco3)S2)cc1C | 28.2 µM (active) | –
COc1ccccc1CNc1ccnc(-c2c(C)noc2C)n1 | inactive | –
Cc1cc2nc3c(=O)[nH]c(=O)nc-3n(C[C@H](O)[C@H](O)[C@H](O)CO)c2cc1C | inactive | –
CCCCC/C=C\C/C=C\CCCCCCCCCC(=O)NCC(=O)O | inactive | –
O=C(c1ccncc1)N1CCC2(CCCN(C(c3ccccc3)c3ccccc3)C2)CC1 | inactive | –
O=C(c1csnn1)N1CCC[C@@]2(CCN(c3cccc(-c4ccccc4)c3)C2)C1 | inactive | –
O=C(c1cc(C(F)(F)F)cc(C(F)(F)F)c1)N1CCC2(CCCN(c3ccccn3)C2)CC1 | inactive | –
COc1ccc(C2=Nn3c(nnc3-c3ccccc3F)SC2)cc1OC | inactive | –
Nc1ncnc2c1ncn2C1CC(O)C(CO)O1 (centres undefined) | inactive | –
Cc1sc2nc(CSCC(=O)NC3CCCCC3)[nH]c(=O)c2c1C | inactive | –
CN[C@@H]1[C@H](O[C@H]2[C@H](O[C@H]3[C@H](O)[C@@H](O)[C@H](N=C(N)N)[C@@H](O)[C@@H]3N=C(N)N)O[C@@H](C)[C@]2(O)CO)O[C@@H](CO)[C@H](O)[C@H]1O | inactive | –
O=C1C(c2[nH]c3ccccc3c2O)=Nc2ccccc21 | 7.94 µM (active) and 3.98 µM (active) | –
C=C/C1=C/Cc2ccccc2[C@H](C[N+](=O)[O-])C(C(=O)OC)(C(=O)OC)C1 | inactive | –
COC(=O)C1(C)C=CC2(CCCCC2)N1C(C)=O (centres undefined) | inactive | –
O=C(O)CC(C(=O)O)C(CC(=O)O)C(=O)O (centres undefined) | inactive | –
Cc1cccc(-c2cc(=O)c3cc(C)ccc3o2)c1 | inactive | –
C/C(CCN1CCCCc2nc(C)c(C)cc21)=N\O[C@@H](C)c1cn([C@@H]2COC[C@@H]2O)nn1 | – | 11.9% [at 12.4 µM] (inactive)
O=C(CN1C(=O)c2cccc3cccc(c23)C1=O)N1CCCCC1 | inactive | –
COc1ccc(CCCOC(Cn2ccnc2)c2ccc(OC)cc2)cc1 (centres undefined) | inactive | –
